Source: PubChem BioAssay (EPA / NIEHS)
Records with an inconclusive call do not appear. Activity calls are given as the source filed them. How the source made its calls: active means hit-call score of the fitted dose curve at least 0.9, where 1 is the maximum; inconclusive means response in the unintended direction; inactive means score below 0.9.

What was measured:
[1] = biological target: human CYP2D6, CYP2D6 (gene 1565) (UniProt P10635); assay: NVS_ADME_hCYP2D6: NovaScreen (NVS) CYP450-related Enzyme Activity (ADME) Assay for human CYP2D6 (AID 2283107)
Sequence of human CYP2D6, CYP2D6 (gene 1565) (P10635 whole entry, looked up): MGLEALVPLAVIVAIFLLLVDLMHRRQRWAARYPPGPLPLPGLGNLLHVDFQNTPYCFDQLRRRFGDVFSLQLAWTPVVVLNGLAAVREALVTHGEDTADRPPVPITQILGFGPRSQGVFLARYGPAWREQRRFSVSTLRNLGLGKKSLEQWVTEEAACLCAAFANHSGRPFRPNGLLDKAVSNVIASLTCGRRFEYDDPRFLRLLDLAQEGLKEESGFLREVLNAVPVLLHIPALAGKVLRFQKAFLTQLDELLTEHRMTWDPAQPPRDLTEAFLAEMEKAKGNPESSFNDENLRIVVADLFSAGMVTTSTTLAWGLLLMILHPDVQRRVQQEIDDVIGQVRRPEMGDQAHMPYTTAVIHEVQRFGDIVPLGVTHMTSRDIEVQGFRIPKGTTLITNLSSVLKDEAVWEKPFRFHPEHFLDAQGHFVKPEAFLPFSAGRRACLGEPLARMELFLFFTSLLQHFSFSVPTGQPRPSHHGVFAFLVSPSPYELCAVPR
Procedure, shortened: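 Cell-free assay using recombinant human CYP2D6 expressed in insect cells, with a fluorogenic substrate read after 1 h. Primary screen in duplicate at 10 uM; actives followed up in concentration series. Loss of signal fitted relative to acetonitrile.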

[2] = biological target: Cytochrome P450 3A4 (Homo sapiens) (UniProt P08684); assay: NVS_ADME_hCYP3A4: NovaScreen (NVS) CYP450-related Enzyme Activity (ADME) Assay for human CYP3A4 (AID 2283110)
Sequence of Cytochrome P450 3A4 (Homo sapiens) (P08684 whole entry, looked up): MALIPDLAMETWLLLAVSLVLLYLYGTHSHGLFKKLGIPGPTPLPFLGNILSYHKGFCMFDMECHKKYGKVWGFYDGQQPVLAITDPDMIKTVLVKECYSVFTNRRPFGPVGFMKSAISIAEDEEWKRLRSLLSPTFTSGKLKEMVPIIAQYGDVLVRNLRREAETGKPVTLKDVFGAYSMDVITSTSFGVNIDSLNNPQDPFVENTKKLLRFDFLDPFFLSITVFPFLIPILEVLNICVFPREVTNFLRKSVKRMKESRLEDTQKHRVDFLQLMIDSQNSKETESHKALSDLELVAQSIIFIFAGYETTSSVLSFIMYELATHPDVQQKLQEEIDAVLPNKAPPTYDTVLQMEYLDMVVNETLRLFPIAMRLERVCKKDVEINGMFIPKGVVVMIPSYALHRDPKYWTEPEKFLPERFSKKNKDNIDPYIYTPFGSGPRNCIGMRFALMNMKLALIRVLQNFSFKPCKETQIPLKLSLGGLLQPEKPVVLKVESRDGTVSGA
Procedure, shortened: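 Activity is derived from decreased fluorescence intensity relative to acetonitrile, measured 0.33 hour after dosing insect-cell-expressed CYP3A4 in a cell-free format. Screening used 10 uM in duplicate before concentration-response follow-up.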

[3] = biological target: Cytochrome P450 2C19 (Homo sapiens) (UniProt P33261); assay: NVS_ADME_hCYP2C19: NovaScreen (NVS) CYP450-related Enzyme Activity (ADME) Assay for human CYP2C19 (AID 2283113);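 on AC50: potency for inhibition seen as loss of fluorescent signal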
Procedure, shortened: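 Cell-free recombinant human CYP2C19 from insect cells, fluorescent substrate; activity read by fluorescence intensity 1 h after dosing. Primary screen in duplicate at 10 uM; actives retested in concentration series. Signal loss versus acetonitrile negative control.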

[4] = biological target: human CYP2C9, CYP2C9 (gene 1559) (UniProt P11712); assay: NVS_ADME_hCYP2C9: NovaScreen (NVS) CYP450-related Enzyme Activity (ADME) Assay for human CYP2C9 (AID 2283108)
Sequence of human CYP2C9, CYP2C9 (gene 1559) (P11712 whole entry, looked up): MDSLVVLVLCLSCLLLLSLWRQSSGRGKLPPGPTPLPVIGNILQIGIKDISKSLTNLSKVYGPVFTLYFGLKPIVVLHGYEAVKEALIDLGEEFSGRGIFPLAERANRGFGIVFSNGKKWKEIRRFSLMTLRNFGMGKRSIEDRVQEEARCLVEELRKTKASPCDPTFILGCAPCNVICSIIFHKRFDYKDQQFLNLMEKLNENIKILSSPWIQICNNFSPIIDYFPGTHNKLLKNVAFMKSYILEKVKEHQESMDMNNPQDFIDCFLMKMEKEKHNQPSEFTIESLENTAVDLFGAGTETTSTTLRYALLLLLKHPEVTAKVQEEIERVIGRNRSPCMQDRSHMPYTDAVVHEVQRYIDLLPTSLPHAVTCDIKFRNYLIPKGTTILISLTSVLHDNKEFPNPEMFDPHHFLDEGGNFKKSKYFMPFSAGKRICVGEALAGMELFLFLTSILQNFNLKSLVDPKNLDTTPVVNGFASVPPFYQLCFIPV
Procedure, shortened: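 Cell-free assay of recombinant human CYP2C9 produced in Sf9 cells, with enzyme activity read by fluorescence intensity 0.75 h after compound addition. Loss of signal versus an acetonitrile negative control indicates inhibition. Primary screen used 10 uM in duplicate; actives were retested in concentration series.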

[5] = biological target: human Beta-secretase (BACE), BACE1 (gene 23621) (UniProt P56817); assay: NVS_ENZ_hBACE: NovaScreen (NVS) Enzymatic Assay for human Beta-secretase (BACE) (AID 2283140);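 further: hits are inhibitors that reduce fluorescent substrate signal versus DMSO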
Sequence of human Beta-secretase (BACE), BACE1 (gene 23621) (P56817 whole entry, looked up): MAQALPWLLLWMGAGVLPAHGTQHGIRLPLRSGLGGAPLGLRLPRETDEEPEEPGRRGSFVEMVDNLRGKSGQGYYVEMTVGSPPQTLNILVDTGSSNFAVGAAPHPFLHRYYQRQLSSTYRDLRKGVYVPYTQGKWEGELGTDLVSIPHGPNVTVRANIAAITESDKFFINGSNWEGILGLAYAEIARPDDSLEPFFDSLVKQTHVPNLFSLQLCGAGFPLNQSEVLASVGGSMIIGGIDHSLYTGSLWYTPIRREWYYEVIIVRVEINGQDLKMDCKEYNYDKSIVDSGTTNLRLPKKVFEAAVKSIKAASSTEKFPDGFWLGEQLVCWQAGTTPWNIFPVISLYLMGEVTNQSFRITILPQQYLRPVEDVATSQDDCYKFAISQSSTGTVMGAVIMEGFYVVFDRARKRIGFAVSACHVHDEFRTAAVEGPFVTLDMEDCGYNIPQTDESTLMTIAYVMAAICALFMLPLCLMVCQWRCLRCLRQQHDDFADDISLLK
Procedure, shortened: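 Enzyme from SF9 cells was incubated 1 hour with compound and fluorogenic substrate, activity read by fluorescence. Single-concentration duplicates at 25 uM preceded concentration-response follow-up; fitting relative to DMSO baseline.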

CDK2 (gene 1017) = CDK2 (gene 1017) (UniProt P24941); assay: NVS_ENZ_hCDK2: NovaScreen (NVS) Enzymatic Assay for human Cyclin-Cependent Kinase 2 (CDK2) (AID 2283144)
Procedure, shortened: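 Compounds screened in duplicate at 25 uM, then in singleton concentration-response to a maximum of 50 uM, against recombinant CDK2; kinase activity read 1 hr after dosing by fluorescence with mobility-shift separation of substrate and product.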

[6] = biological target: human Casein Kinase 1-delta (CK1D), CSNK1D (gene 1453) (UniProt P48730); assay: NVS_ENZ_hCK1D: NovaScreen (NVS) Enzymatic Assay for human Casein Kinase 1-delta (CK1D) (AID 2283148)
Sequence of human Casein Kinase 1-delta (CK1D), CSNK1D (gene 1453) (P48730 whole entry, looked up): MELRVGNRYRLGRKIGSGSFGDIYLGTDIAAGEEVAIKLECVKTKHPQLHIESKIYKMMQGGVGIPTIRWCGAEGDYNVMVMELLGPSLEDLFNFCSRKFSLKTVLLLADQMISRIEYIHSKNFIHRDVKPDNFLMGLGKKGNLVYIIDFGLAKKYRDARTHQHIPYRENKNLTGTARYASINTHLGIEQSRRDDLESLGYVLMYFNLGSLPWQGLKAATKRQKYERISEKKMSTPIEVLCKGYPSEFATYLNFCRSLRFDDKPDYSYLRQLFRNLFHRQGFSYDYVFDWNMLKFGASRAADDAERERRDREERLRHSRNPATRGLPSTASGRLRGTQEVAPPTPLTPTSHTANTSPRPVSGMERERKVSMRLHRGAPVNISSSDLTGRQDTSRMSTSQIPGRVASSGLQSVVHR
Procedure, shortened: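 Recombinant human CK1-delta, cell-free; fluorescent substrate with electrophoretic mobility-shift separation of product, read 1 h after dosing. Single 25 uM duplicate screen, then concentration-response up to 50 uM; loss of signal vs DMSO.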

[7] = biological target: human Caspase 5 (CASP5), CASP5 (gene 838) (UniProt P51878); assay: NVS_ENZ_hCASP5: NovaScreen (NVS) Enzymatic Assay for human Caspase 5 (CASP5) (AID 2283137)
Sequence of human Caspase 5 (CASP5), CASP5 (gene 838) (P51878 whole entry, looked up): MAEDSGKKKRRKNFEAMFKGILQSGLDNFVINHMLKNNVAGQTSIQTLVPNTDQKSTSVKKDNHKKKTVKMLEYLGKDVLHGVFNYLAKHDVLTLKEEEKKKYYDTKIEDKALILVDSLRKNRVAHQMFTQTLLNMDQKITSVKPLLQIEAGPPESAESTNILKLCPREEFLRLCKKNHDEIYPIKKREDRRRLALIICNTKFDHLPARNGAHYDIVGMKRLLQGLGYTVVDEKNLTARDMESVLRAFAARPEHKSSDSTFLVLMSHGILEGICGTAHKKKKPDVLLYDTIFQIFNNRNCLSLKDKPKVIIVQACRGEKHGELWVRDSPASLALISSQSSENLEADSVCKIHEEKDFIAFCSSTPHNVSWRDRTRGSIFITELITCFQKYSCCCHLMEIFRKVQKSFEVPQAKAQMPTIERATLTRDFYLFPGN
Procedure, shortened: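 Loss of fluorescent signal versus DMSO scored for E. coli-derived human CASP5 cleaving a fluorescent substrate, 2 h post-dosing; compounds first tested at 25 uM in duplicate, hits rerun in concentration series with 50 uM top concentration.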

[8] = biological target: human Caspase 4 (CASP4), CASP4 (gene 837) (UniProt P49662); assay: NVS_ENZ_hCASP4: NovaScreen (NVS) Enzymatic Assay for human Caspase 4 (CASP4) (AID 2283143)
Sequence of human Caspase 4 (CASP4), CASP4 (gene 837) (P49662 whole entry, looked up): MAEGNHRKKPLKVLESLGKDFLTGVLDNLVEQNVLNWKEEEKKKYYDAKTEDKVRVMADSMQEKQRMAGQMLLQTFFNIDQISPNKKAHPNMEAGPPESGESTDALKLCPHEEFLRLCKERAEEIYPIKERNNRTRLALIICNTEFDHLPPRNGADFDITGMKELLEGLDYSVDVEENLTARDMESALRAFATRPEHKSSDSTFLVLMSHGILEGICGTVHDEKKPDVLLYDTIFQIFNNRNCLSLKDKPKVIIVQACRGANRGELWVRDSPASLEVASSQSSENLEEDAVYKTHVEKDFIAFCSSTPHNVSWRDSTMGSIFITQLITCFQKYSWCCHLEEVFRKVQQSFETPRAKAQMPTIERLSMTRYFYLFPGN
Procedure, shortened: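 Compounds were first tested in duplicate at 25 uM, and hits were titrated singly to a 50 uM maximum. Recombinant protease from E. coli was read by fluorescence 2 h post-dose, and activity loss was fitted against the DMSO baseline.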

[9] = biological target: human AKT serine/threonine Kinase 1 (AKT1), AKT1 (gene 207) (UniProt P31749); assay: NVS_ENZ_hAKT1: NovaScreen (NVS) Enzymatic Assay for human AKT serine/threonine Kinase 1 (AKT1) (AID 2283138)
Sequence of human AKT serine/threonine Kinase 1 (AKT1), AKT1 (gene 207) (P31749 whole entry, looked up): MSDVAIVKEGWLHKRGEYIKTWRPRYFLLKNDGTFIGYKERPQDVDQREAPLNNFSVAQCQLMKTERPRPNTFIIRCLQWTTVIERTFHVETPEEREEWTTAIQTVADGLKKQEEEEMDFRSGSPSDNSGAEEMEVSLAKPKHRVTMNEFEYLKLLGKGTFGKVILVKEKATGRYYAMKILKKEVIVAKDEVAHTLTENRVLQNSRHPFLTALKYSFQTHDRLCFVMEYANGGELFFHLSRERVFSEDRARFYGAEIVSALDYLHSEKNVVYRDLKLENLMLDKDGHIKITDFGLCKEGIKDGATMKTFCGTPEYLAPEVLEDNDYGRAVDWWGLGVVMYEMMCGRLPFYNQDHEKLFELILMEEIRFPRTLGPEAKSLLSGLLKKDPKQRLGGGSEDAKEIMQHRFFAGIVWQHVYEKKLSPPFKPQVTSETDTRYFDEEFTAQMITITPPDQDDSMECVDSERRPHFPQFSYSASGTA
Procedure, shortened: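 Screening first at 25 uM (duplicate), with threshold-passing chemicals re-tested in concentration series to a 50 uM maximum. Kinase activity read by fluorescence with mobility-shift separation of substrate and product, 1 h after dosing, DMSO baseline.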

[10] = biological target: human AKT serine/threonine Kinase 2 (AKT2), AKT2 (gene 208) (UniProt P31751); assay: NVS_ENZ_hAKT2: NovaScreen (NVS) Enzymatic Assay for human AKT serine/threonine Kinase 2 (AKT2) (AID 2283141)
Sequence of human AKT serine/threonine Kinase 2 (AKT2), AKT2 (gene 208) (P31751 whole entry, looked up): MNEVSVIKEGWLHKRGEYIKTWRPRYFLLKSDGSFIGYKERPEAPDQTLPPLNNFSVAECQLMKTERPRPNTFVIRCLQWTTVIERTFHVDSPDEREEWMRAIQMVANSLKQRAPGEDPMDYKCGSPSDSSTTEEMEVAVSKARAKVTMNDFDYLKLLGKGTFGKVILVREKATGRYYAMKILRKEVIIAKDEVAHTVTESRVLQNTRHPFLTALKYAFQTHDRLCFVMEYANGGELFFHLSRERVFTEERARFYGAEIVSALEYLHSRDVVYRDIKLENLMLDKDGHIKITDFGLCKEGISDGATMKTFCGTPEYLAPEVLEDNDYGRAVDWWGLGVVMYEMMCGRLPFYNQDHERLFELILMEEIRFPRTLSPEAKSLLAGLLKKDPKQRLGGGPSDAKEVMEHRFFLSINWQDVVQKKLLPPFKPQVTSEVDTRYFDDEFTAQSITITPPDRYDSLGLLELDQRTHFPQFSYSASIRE
Procedure, shortened: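 Cell-free fluorescence/electrophoretic mobility shift readout of recombinant human AKT2 activity, 1 h after chemical dosing. Duplicate primary screen at 25 uM, then singleton concentration-response up to 50 uM; loss of signal versus DMSO baseline.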

In the case of `Cc1occc1C(=O)Nc1ccc(C(=O)N2CCC(F)(F)/C(=C\C(=O)N3CCC(N4CCCCC4)CC3)c3ccccc32)cc1`, the AC50 [1] is reported as 1.77 µM (active) and the outcome [2] is reported as “inactive”.

For `c1ccc(C[n+]2cccc3ccccc32)cc1`, the AC50 [1] was 7.84 µM (active) and the AC50 [3] was 4.78 µM (active).

In the case of `COc1cc(C(=O)NC2CCN(C)CC2)ccc1Nc1ncc2c(n1)N(C1CCCC1)CC(F)(F)C(=O)N2C`, the AC50 [4] is reported as 6.56 µM (active), the AC50 [3] is reported as 7.11 µM (active) and the outcome [5] is reported as “inactive”. For the same compound, the outcome (CDK2 (gene 1017)) was “inactive” and the AC50 [6] was 18.1 µM (active).

With `CCN(Cc1cccnc1)C(=O)c1cccc(Cl)c1[C@]1(C)C(=O)N(Cc2ccc(OC)cc2OC)c2ccc(Cl)cc21` the outcome [1] was “inactive”, the AC50 [4] was 2.28 µM (active) and the AC50 [2] was 3.58 µM (active). The AC50 [3] was 1.01 µM (active), the outcome [7] was “inactive” and the outcome [8] was “inactive”.

For `CN(C[C@@H](CC[N+]12CCC(C3CCCCC3)(CC1)CC2)c1ccc(Cl)c(Cl)c1)C(=O)c1cc(C(F)(F)F)cc(C(F)(F)F)c1`, the AC50 [4] was 7.68 µM (active), the AC50 [5] was 29.9 µM (active) and the outcome [6] was “inactive”.

With `CCN(CC)C(=O)c1cc(S(=O)(=O)Cc2ccccc2)c(N2CCC(c3ccccc3)CC2)cc1N(CC)CCN(C)C` the AC50 [1] was 5.11 µM (active), the AC50 [4] was 12.5 µM (active) and the AC50 [2] was 4.11 µM (active). For the same compound, the AC50 [3] was 3.48 µM (active) and the outcome [8] was “inactive”.

`Clc1cc(Cl)c2c(c1)N=C1CCCCCN1C2` was tested, and the AC50 [1] was 2.71 µM (active) and the outcome (CDK2 (gene 1017)) was “inactive”.

`Cc1oc2c(NC(=O)c3c(Cl)cccc3Cl)cccc2c1C(C)(C)O` was tested, and the AC50 [2] was 7.44 µM (active).

`CCCCOC(=O)c1ccc(O)cc1` was tested, and the AC50 [1] was 4.89 µM (active), the AC50 [4] was 7.15 µM (active) and the AC50 [3] was 7.75 µM (active). The outcome [5] was “inactive”.

`CCCCCCCCOC(=O)c1cc(O)c(O)c(O)c1` was tested, and the AC50 [1] was 10.1 µM (active), the AC50 [4] was 7.75 µM (active) and the AC50 [2] was 15.4 µM (active). The AC50 [3] was 5.4 µM (active), the AC50 [7] was 25.4 µM (active) and the outcome [9] was “inactive”. The outcome [10] was “inactive” and the outcome [8] was “inactive”.

With `CN(C)c1ccc(C(=C2C=CC(=[N+](C)C)C=C2)c2ccc(N(C)C)cc2)cc1` the AC50 [1] was 2.86 µM (active), the AC50 [3] was 3.32 µM (active) and the AC50 [5] was 14 µM (active).

`CC(C)(O)c1ccc(CNC(=O)c2cccnc2Oc2ccc3nonc3c2)cc1` was tested, and the AC50 [4] was 13 µM (active), the AC50 [3] was 10.9 µM (active) and the outcome [9] was “inactive”.

With `CCOC(=O)O[C@H](C)OC(=O)c1ccc2c(c1)cc(C(=O)NC1CCN(C(C)C)CC1)n2Cc1cc(-c2ccc(Cl)s2)on1` the AC50 [4] was 15.4 µM (active), the AC50 [2] was 9.45 µM (active) and the AC50 [3] was 5.54 µM (active). The AC50 [5] was 0.447 µM (active) and the AC50 [10] was 23.6 µM (active).

`CC(C)(c1cc(Br)c(O)c(Br)c1)c1cc(Br)c(O)c(Br)c1` was tested, and the AC50 [4] was 2.93 µM (active).

`NCc1cccc(C2CCN(C(=O)c3ccc(C#Cc4ccccc4F)o3)CC2)c1` was tested, and the AC50 [1] was 6.76 µM (active), the AC50 [4] was 0.112 µM (active) and the AC50 [2] was 10 µM (active). For the same compound, the AC50 [3] was 0.23 µM (active) and the AC50 [5] was 41.8 µM (active).

`CN(C)C(=O)C1(N2CCCCC2)CCN(CC[C@@]2(c3ccc(Cl)c(Cl)c3)CN(C(=O)c3ccccc3)CCO2)CC1` was tested, and the AC50 [1] was 4.97 µM (active), the AC50 [4] was 1.17 µM (active) and the AC50 [2] was 0.586 µM (active). For the same compound, the AC50 [3] was 0.393 µM (active) and the outcome [5] was “inactive”.

`O=C1c2ccccc2C(=O)N1CCc1noc(-c2ccc(CN3CCCCCC3)s2)n1` was tested, and the AC50 [1] was 6.57 µM (active), the AC50 [4] was 5.62 µM (active) and the outcome [2] was “inactive”. The AC50 [3] was 1.13 µM (active) and the outcome [6] was “inactive”.

`CCCOC(=O)c1cc(O)c(O)c(O)c1` was tested, and the outcome [4] was “inactive”, the outcome [2] was “inactive” and the outcome [3] was “inactive”.
